High-throughput results from PubChem BioAssay.
Most compounds without a hit are left out; they make up all but 4.1% or so of the library.
hcDAF12 agonist – activates DAF-12 receptor from parasite H. contortus | HEK293 hcDAF-12 lit1-tk-luc reporter, luminescence; 0% DMSO, 100% Δ7-dafachronic acid | activation, % at 6.8 µM | actives 1.4% (n = 370,000) | AID 652067;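 active = activation above the mean of all tested compounds plus 3 SD, cut at about 5.5% in these data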;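 also: 100% = response to 3 µM Δ7-dafachronic acid high control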
DAX1 inh-1 – inhibitors of human orphan nuclear receptor DAX1 (NR0B1); HEK293 Gal4-DAX1 luciferase reporter, luminescence; P51843; actives 0.99% (n = 340,000); AID 504766; inhibition, % at 6.75 µM;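 active = inhibition above the mean over all tested compounds plus 3 SD, cut at about 4.2% in these data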;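 also: 0% = DAX1-transfected cells with DMSO and 100% = empty-vector control cells with DMSO; inhibition shows as a rise in luminescence from relieved DAX1 repression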
Target sequence (P51843 207-470 limits assumed): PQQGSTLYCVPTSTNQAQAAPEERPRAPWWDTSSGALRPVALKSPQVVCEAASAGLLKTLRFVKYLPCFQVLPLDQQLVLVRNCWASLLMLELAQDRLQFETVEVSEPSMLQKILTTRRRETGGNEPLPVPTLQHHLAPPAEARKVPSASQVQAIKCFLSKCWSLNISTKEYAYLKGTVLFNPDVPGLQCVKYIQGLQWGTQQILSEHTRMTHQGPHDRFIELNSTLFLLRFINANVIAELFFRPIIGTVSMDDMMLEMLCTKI
DAX1 inh-2 – blocks DAX1 repression of SF-1 activated StAR promoter; AID 652010; HEK293T StAR-luciferase reporter, SF-1/DAX-1 repression relief; inhibition, % at 6.8 µM; actives 1.1% (n = 370,000);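 active = inhibition above the mean over all tested compounds plus 3 SD, cut at about 3.6% in these data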;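 also: 0% = DAX-1 cells with DMSO and 100% = cells lacking DAX-1 with DMSO; higher inhibition means more luminescence from relief of DAX-1 repression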
hgDAF-12 ag – hgDAF-12 agonism, primary luciferase screen; actives 1.8% (n = 370,000); HEK293 GAL4-hgDAF12 UAS-luciferase reporter, agonist luminescence; normalized to butyrate control; activation, % at 6.8 µM;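 active = activation above a cutoff set at the mean of all screened compounds plus 3 SD, cut at about 10% in these data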;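 also: 0% = DMSO wells and 100% = sodium butyrate wells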
ssDAF12 agonist – activates DAF-12 receptor from parasite S. stercoralis; activation, % at 6.8 µM; HEK293 ssDAF-12/GRIP1 lit1-tk-luc reporter, luminescence; % of 3 µM dafachronic acid response; AID 652126; actives 1% (n = 370,000);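 active = activation above the mean over all tested compounds plus 3 SD, cut at about 0.9% in these data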;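 also: 0% = DMSO-only wells and 100% = 3 µM delta7-dafachronic acid wells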
DAX1 conf – confirmation of human DAX1 (NR0B1) inhibitors. HEK293T StAR-promoter luciferase reporter, SF-1/DAX-1 repression. inhibition, % at 6.8 µM. AID 652134. shares compounds with DAX1 inh-2. actives 87% (n = 2,400);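 active = inhibition above the average of every tested compound plus 3 SD, cut at about 3.8% in these data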;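 also: 0% = DAX-1 cells with DMSO and 100% = no DAX-1 control cells with DMSO; active compounds raise luminescence by relieving repression of the StAR reporter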
SF1 AF2mut Luc – counter-screen for DAX1 inhibitors: nonselective inhibitors with SF-1 AF2 mutant. shares compounds with DAX1 inh-2. HEK293 StAR-luciferase, luminescence. inhibition, % at 6.8 µM. actives 78% (n = 2,400). AID 652136;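 active = inhibition above the mean of all tested compounds plus 3 SD, cut at about 3% in these data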;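 also: 0% = DAX-1 transfected cells with DMSO and 100% = cells without DAX-1 with DMSO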
* = called active by the depositor; · = no result shown.

SMILES | hcDAF12 agonist | DAX1 inh-1 | DAX1 inh-2 | hgDAF-12 ag | ssDAF12 agonist | DAX1 conf | SF1 AF2mut Luc
Oc1ccc(C[C@H]2CNC(=S)N2CC2CCCN2C[C@H](Cc2ccccc2)N2C[C@H](Cc3ccc(O)cc3)N(CC3CCCCCC3)C2=S)cc1 (some centres not stated) | 0 | -1 | 4.9* | -1 | -1 | 2 | 1
Nc1c(C(=O)Nc2ccc3c(c2)OCCO3)nnn1Cc1ccc(Cl)cc1 | 5 | 2 | 8.7* | 12* | 0 | 7.7* | 5.2*
Cc1ccc2nc(-c3ccccc3)c(Cc3ccccc3C(F)(F)F)n2c1 | 4 | · | 4.7* | 9 | 0 | 3.8* | 3.8*
O=C(NCCO)[C@H](Cc1ccccc1)NC1(C(=O)NCCc2c[nH]c3ccccc23)CCCCC1 | 0 | · | · | 3 | -1 | · | ·
CCCC(=O)Nc1nc2ccc(S(N)(=O)=O)cc2s1 | 4 | 1 | 0 | 3 | 0 | · | ·
CCOC(=O)c1sc(NC(=O)CSc2nccn2C)nc1C | 4 | 0 | 5.7* | 5 | 0 | 6.8* | 4.8*
O=C(CCn1c(=O)oc2ccccc21)NCCN1CCc2ccccc2C1 | 4 | 0 | 0 | 1 | -1 | · | ·
Cc1cccc(OCC(=O)Nc2ccc3c(C)cc(=O)oc3c2)c1 | -2 | 1 | 1 | -2 | -1 | · | ·
CCOC(=O)c1c(C)[nH]c(C(=O)NNC(=O)c2ccccc2F)c1C | 2 | 2 | 5.1* | 10 | -1 | 8.3* | 6.5*
CC(C)=CCC/C(C)=C/CN1CC(=O)N2[C@H](C[C@@]3(n4ccc5ccccc54)c4ccccc4N(S(=O)(=O)c4ccccc4)[C@@H]23)C1=O | 1 | · | -1 | 0 | -1 | · | ·
O=C(Nc1nccs1)c1ccc(-c2ccccc2[N+](=O)[O-])o1 | 3 | 1 | 5.2* | 10 | 0 | 7.2* | 6.3*
FC(F)(F)c1ccccc1Cc1c(-c2ccc(Cl)cc2)nc2ccc(Cl)cn12 | 1 | · | 4.8* | 12* | 1 | 4.1* | 3.8*
CNS(=O)(=O)c1cn(CC(=O)NCc2ccc(OC)cc2)cc1S(=O)(=O)NC | -1 | 2 | 0 | 2 | -2 | · | ·
C#CCN1[C@@H]2CCN(C2)c2cc(Br)ccc2S1(=O)=O | -1 | 1 | 0 | 2 | -1 | · | ·
COCCn1c(C)cc(C(=O)CN2C(=O)NC3(CCCCCC3)C2=O)c1C | 2 | 2 | 6.8* | 8 | 0 | 4.5* | 3
O=C(Nc1ccc(Cl)c(Cl)c1)N1CCCCCC1 | 0 | 1 | 5.3* | 7 | 0 | 8.8* | 4.8*
CC(=O)Nc1ccccc1NC(=O)C/C(C)=N/NC(=O)c1ccccn1 | 7.5* | 1 | 4.6* | 10 | 0 | 2 | 3.4*
Cc1ccc(-c2ccc(C(=O)Nc3ccccc3)o2)c2ccccc12 | -2 | 0 | 0 | 3 | -2 | · | ·
COc1cccc(NC(=O)c2cnc[nH]2)c1 | 0 | 1 | 1 | 4 | 0 | · | ·
CSc1ccccc1OCc1cc(C(=O)N2CCSCC2)no1 | 5 | 2 | 5.3* | 12* | -1 | 5.4* | 3.4*
COc1ccccc1N(C)S(=O)(=O)c1ccc(C(=O)NCCCN2CCCC2=O)cc1 | 1 | 0 | 1 | 0 | -2 | · | ·
O=C(CSc1nnc(-c2cccnc2)n1Cc1ccco1)Nc1cc(Cl)ccc1F | -1 | · | 0 | -4 | -1 | · | ·
COc1ccccc1N1CCN(C(=O)c2oc3ccc(F)cc3c2C)CC1 | 1 | -1 | -1 | -1 | -1 | · | ·
Cc1ccc2nc(-c3ccc(F)cc3)c(Cc3cccc(F)c3)n2c1 | 4 | · | 4.8* | 11* | 0 | 4.1* | 4.6*
Cc1cc(C)nc(SCc2csc(-c3ccccc3)n2)n1 | 5 | 3 | 5.2* | 11* | 0 | 12* | 6.3*
SMILES | hcDAF12 agonist | DAX1 inh-1 | DAX1 inh-2 | hgDAF-12 ag | ssDAF12 agonist | DAX1 conf | SF1 AF2mut Luc
Cc1ccc(NC(=O)C(=O)NCCCN2CCCC2=O)cc1 | 5 | 0 | 6.5* | 12* | 0 | 9.7* | 6.5*
O=C(NC1CCCCC1)c1ccc(-c2cccc([N+](=O)[O-])c2)o1 | 2 | 1 | 7.9* | 9 | 0 | 11* | 4.1*
CCOC(=O)[C@]12CCCC=C1N(Cc1ccc3c(c1)OCO3)C(=O)[C@H](CC(=O)NCc1cccc3ccccc13)C2 | -1 | · | 6.2* | 3 | -1 | 0 | 2
CC(=O)Oc1ccc(Cn2c(C)c(C(=O)NCc3ccc4c(c3)OCCO4)sc2=O)cc1 | -2 | · | 0 | -1 | -1 | · | ·
COC(=O)[C@]12CCCCC=C1N(CCc1ccc(OC)c(OC)c1)C(=O)[C@H](CC(=O)NCc1cccc3ccccc13)C2 | -1 | · | 4.6* | 0 | -1 | 3 | 6.3*
CCc1ccc(NC(=S)N2CCCC2)cc1 | 6.0* | 1 | 5.3* | 12* | 0 | 8.6* | 3.9*
Fc1ccc(-c2nnc(-c3ccc(Cl)cc3Cl)o2)cc1 | 5 | 2 | 5.3* | 12* | 0 | 8.3* | 3.6*
CNC[C@@H]1OCc2cnnn2CCCC(=O)N([C@@H](C)CO)C[C@H]1C | 1 | · | 0 | 3 | -1 | · | ·
O=C(O)c1ccc(N/N=C/c2ccc(-c3cccc(Cl)c3)o2)cc1 | 6 | 7.2* | 6.2* | 16* | 1.0* | 13* | 7.6*
COc1cccc(NC(=O)NC2CCCCCCC2)c1 | 2 | 1 | 4.8* | 10 | 0 | 5.4* | 4.3*
Cc1[nH]n(-c2cccc(Cl)c2)c(=O)c1C=NCc1ccco1 | 4 | 5.7* | 5.8* | 12* | 1 | 8.3* | 5.1*
O=C(Nc1ccc(N2CCOCC2)c(F)c1)c1cccs1 | 4 | 2 | 10* | 10 | 0 | 11* | 7.4*
Cc1nc(-c2ccccc2)nc(Cl)c1Cl | -2 | 1 | 0 | -3 | -1 | · | ·
O=S1(=O)c2ccc(N3CCCC3)cc2Oc2ccccc2CN1Cc1cn(Cc2ccccc2C(F)(F)F)nn1 | -3 | · | -1 | -2 | -2 | · | ·
Cn1c(CSCc2ccccc2)nnc1SCC(=O)Nc1nccs1 | -1 | -1 | -1 | -3 | -1 | · | ·
COc1ccc(C(CNC(=O)c2ccc(Cl)c(NC(=O)c3cccs3)c2)N2CCCC2)cc1 (configuration not stated) | 0 | -1 | 4.8* | 3 | -1 | 3.9* | 3
